# TDP1 cell CPT – growth inhibition of DT40 Tdp1-/-;hTDP1 cells with camptothecin (screen for TDP1 inhibitors) | Potency, µM (highest dose often 46.2 µM), without a hit: top-dose activity change, negative = growth inhibition, most hits filed as inhibitors | chicken DT40 Tdp1-/-;hTDP1 cells + 20 nM CPT, ATP luminescence, 48 h | actives 12% (n = 420,000) | AID 686979; further: potency means the concentration at half of the fitted maximal effect; nearly all actives have a fitted effect of over 55% in size
#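 Chicken DT40 Tdp1-/- cells stably complemented with human TDP1 were seeded at 400 cells/well in medium containing 20 nM camptothecin, exposed to pin-transferred compounds, and grown at 37 °C for at least 48 hr. Viability was read as ATP luminescence.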
# HT1080 IDH1KD tx – toxicity to HT-1080 IDH1 knockdown cells (counter line) | Potency, µM (series often up to 46.1 µM), without a hit: top-dose activity, negative = toxicity, most hits filed as cytotoxic | HT-1080 IDH1 knockdown viability, ATP luminescence, 48 h | actives 2% (n = 360,000);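 further: potency means the concentration at half of the fitted maximal effect; 0% = DMSO wells and -100% = cell-free medium wells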
#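 Viability of IDH1-knockdown HT-1080 fibrosarcoma cells was assessed by CellTiter-Glo after 48 h at 37 °C with titrated compound; concentration-effect curves were classified by fit quality and response size.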
# TDP1 cell noCPT – qHTS for Inhibitors of human tyrosyl-DNA phosphodiesterase 1 (TDP1): qHTS in cells in absence of CPT; DT40 Tdp1-/- hTDP1 cells, no CPT, ATP luminescence, 48 h; Potency, µM (top dose mostly 46.2 µM), inactives show top-dose activity change, negative = growth inhibition, hits mostly inhibitors; actives 15% (n = 420,000); AID 686978, 2013; further: potency means the concentration at half of the fitted maximal effect; nearly all actives have a fitted effect of over 55% in size
#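 Growth of hTDP1-complemented DT40 Tdp1-knockout cells is measured by ATP luminescence after at least 48 hr compound exposure at 37 °C, with DMSO substituting for the 20 nM CPT used in the parallel screen.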
# ELG1 DNA repair – blocks ELG1-dependent DNA repair in HEK293T cells; HEK293T ELG1-luciferase reporter, luminescence, 16 h; DNA damage induced by 5-fluorouridine; Potency, µM (highest dose often 46.1 µM), inactives show at the highest dose activity change, negative = inhibition, actives largely listed as inhibitors; actives 2.3% (n = 330,000); AID 504467; further: potency means the concentration at half of the fitted maximal effect; nearly all actives have a fitted effect of over 55% in size
#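 HEK293T cells expressing luciferase-tagged ELG1 (2,000/well) received 5-Fluorouridine plus compound or DMSO for 16 hr at 37 °C. Luciferase was read by ONE-Glo luminescence after 30 min at room temperature.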
# HT1080NT lethal – kills 2HG-producing HT-1080-NT fibrosarcoma cells; HT-1080-NT fibrosarcoma viability, CellTiter-Glo ATP luminescence, 48 h; Potency, µM (top dose mostly 46.1 µM), inactives show top-dose activity, negative = less viability, actives largely listed as cytotoxic; actives 1.6% (n = 360,000);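 further: NT is the 2HG producing partner of a matched IDH1 knockdown line; potency means the concentration at half of the fitted maximal effect; 0% = DMSO-treated cells and -100% = media-only wells without cells; nearly all actives have a fitted effect of over 55% in size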
#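 Viability of the 2HG-overproducing fibrosarcoma line after 48 hours of compound exposure at 37 degrees C was determined by luminescence with CellTiter-Glo, and concentration-effect curves were then fitted and categorized.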
# IL1B secr inh – inflammasome signaling inhibition, IL-1 beta readout. actives 4.7% (n = 360,000). THP-1 LPS/ATP IL-1B secretion, AlphaLISA, 16 h; active compounds read low. activity change, % at 57.5 µM. AID 743279; in the data active means activity change below about -50%; inconclusive means mostly about -30% to -49%
#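 Secreted IL-1B measured by AlphaLISA bead assay after 16 h compound exposure of THP-1 cells; compounds (final up to 57.5 uM) added 1 h before LPS (250 ng/mL) and ATP (1.25 mM) stimulation; lower signal means less secretion.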
# An asterisk follows results filed as active; i = inactive; ? = inconclusive; . = no result given; [ ] = remark or other dose. Most compounds without a hit are left out; they make up all but 19% or so of the library. Unless noted, the call rests on the fitted dose curve; in most records, active means well fitted curve in the direction sought with a large enough effect; inconclusive means small, poorly fitted or top-dose-only effect, or another doubt; inactive means no such curve, though single readings can be large; an effect the other way counts as inactive or inconclusive. Unless noted, on the % scale 0 is the no-effect control and ±100 the full control effect.
SMILES,TDP1 cell CPT,HT1080 IDH1KD tx,TDP1 cell noCPT,ELG1 DNA repair,HT1080NT lethal,IL1B secr inh
CC(C)Cn1nc(C(=O)Nc2cccc(S(=O)(=O)N3CCCC3)c2)c2ccccc2c1=O,?,-4%,?,21µM*,0%,-20
C=CCC[C@@H](Cc1ccc(F)cc1)C(=O)OC[C@@H](Cc1c[nH]c2ccccc12)NC(=O)[C@H](CC=C)CC(=O)N[C@H](CO)Cc1ccccc1,?,?,?,12%,21µM*,91
O=C(CNc1ccc2ccccc2c1)NNC1=NCCC1,-7%,0%,-18%,12%,-1%,-7
CC1=C(/C=C/C(C)=C/C=C/C(C)=C/C=C/C=C(C)/C=C/C=C(C)/C=C/C2=C(C)C(=O)CCC2(C)C)C(C)(C)CCC1=O,-13%,.,-19%,.,.,.
COCCN(C(=O)COC(=O)C(c1ccccc1)c1ccccc1)c1c(N)n(Cc2ccccc2)c(=O)[nH]c1=O,?,4%,?,-4%,5%,-26
CCN1C(=O)/C(=C/C=C2\C=CN(CC)c3ccccc32)SC1=S,16µM*,14%,16µM*,?,13%,-1
COc1cc(CNCCc2ccc(S(N)(=O)=O)cc2)ccc1OCC(=O)NC1CCCCC1,?,5%,-28%,7%,7%,-1
Cc1ccc2nc(COc3cccc(NC(=O)COc4ccc(F)cc4)c3)cc(=O)n2c1,-16%,.,-22%,.,.,.
COc1ccccc1C(=O)NC(CCSC)C(=O)NNC(=O)c1ccccc1O (stereo not drawn),?,?,29µM*,2%,-27%,72
CCOC(=O)c1ccc(-n2c(N)c(C(=O)OC)c3nc4ccccc4nc32)cc1,5.8µM*,.,7.3µM*,.,.,.
c1coc(CNc2nc(NCc3ccco3)c3ccccc3n2)c1,11µM*,.,13µM*,.,.,.
O=C(CCc1nnc2n(Cc3ccccc3)c(=O)c3ccccc3n12)NCCCN1CCCCC1,-15%,1%,3%,13%,3%,-14
O=C(Nc1cccc(S(=O)(=O)N2CCOCC2)c1)c1cn(-c2ccccc2)nc1-c1ccccc1,?,8%,23µM*,?,2%,-19
COc1ccc(N(Cc2cc3ccc(C)cc3[nH]c2=O)C(=O)c2ccco2)cc1,23µM*,19%,21µM*,-21%,15%,-15
COc1ccc(OC)c(N(CC(=O)N2CCOCC2)S(C)(=O)=O)c1,22%,9%,-19%,4%,20%,2
CCC1CCCCN1CCCNC(=O)Cn1ncc2c([nH]c3ccc(C)cc32)c1=O (stereo not drawn),-26%,-4%,-24%,0%,-16%,-19
O=C(Nc1ccc(Br)cc1)c1cccc(S(=O)(=O)Nc2ccccn2)c1,-17%,-12%,16µM*,-22%,-17%,i
CCOc1ccc(Cc2c(C)[nH]c3ccc(C(=O)O)cc3c2=S)cc1,11%,9%,4%,-12%,9%,-8
O=C(Nc1cccc(C(F)(F)F)c1)N(Cc1ccc(Cl)cc1)CC(O)C(F)(F)F (stereo not drawn),?,18µM*,?,3%,16µM*,-7
C[C@@H](CO)NC(=O)c1[nH]cnc1C(=O)Nc1cccc(Cl)c1,2%,-4%,?,.,16%,-14
CC(C)C(NC(=O)c1ccco1)C(=O)NCC(c1ccco1)N1CCCCC1 (stereo not drawn),-4%,3%,-9%,16%,6%,-3
O=C(Nc1ccc(S(=O)(=O)Nc2ncccn2)cc1)c1ccc(Br)cc1,4%,-1%,6%,.,5%,-7
Cc1cc(C)cc(NC(=O)CCc2c(C)nc3c(c2C)c(=O)n(C)c(=O)n3C)c1,?,.,16µM*,.,.,.
CCOC(=O)c1cnc2ccc(OCC)cc2c1NCc1ccccc1OC,5.2µM*,?,5.2µM*,?,21µM*,-89*
O=C(/C=C/c1ccc(O)c(O)c1)OCCc1ccccc1,1.5µM*,?,1µM*,.,?,-25
CC(=O)Nc1sc2c(c1CN1CCCC1)CCCC2,4%,12%,-1%,6%,10%,2

# Bioassay records: PubChem BioAssay, National Center for Advancing Translational Sciences (NCATS)
